# From PubChem
# The list is not random: actives were taken first. Their share in the collection is about 1.4%.
# HTT aggregate: reduces HttQ103-GFP aggregates in PC12 cells; AID 1688; PC12 HttQ103-GFP aggregates, Acumen cytometry, 40 h; Potency, µM (series often up to 46.1 µM), for the others: at the highest dose activity change, negative = inhibition, hits mostly inhibitors; actives 1.1% (n = 220,000); note: % is set by controls: 0 for no effect and ±100 for the full control effect; nearly all actives have a fitted effect of over 60% in size
#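 PC12/HTTQ103-GFP, ecdysone-inducible; teb 100 nM; cpd qHTS titration; GFP aggregates read on laser cytometer, Ex 488/Em 500-530 nm.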
# ERK EGF inh: EGF-driven ERK pathway inhibition; HEK293-V1b, EGF-stimulated phospho-ERK AlphaScreen; Potency, µM (titrated, usually from 11.5 µM), for inactives: at the top dose activity change, negative = inhibition, actives largely listed as inhibitors; actives 0.41% (n = 130,000);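 note: plate controls were stimulated vehicle wells for no effect and unstimulated vehicle basal for full effect; nearly all actives have a fitted effect of over 55% in size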
#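 Phospho-ERK1/2 measured by AlphaScreen (SureFire) after 5 min 25 nM EGF stimulation of V1b-expressing HEK293 cells preincubated 30 min at 37C with titrated compounds; data scaled to DMSO and EGF controls, Hill-fitted AC50.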
# HTT ATP protect: protects HTT-Q103 PC12 cells, measured by ATP | Potency, µM (titrated, usually from 56.4 µM), for the others: cytoprotection (ATP increase), hits mostly activators | actives 0.14% (n = 230,000) | AID 1471 | PC12 HTT-Q103 induced, cytoprotection, ATP luminescence, 40 h; note: % of control where 0% means no effect; nearly all actives have a fitted effect of over 45% in size
#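 PC12 cells with ecdysone-inducible HTT exon 1 Q103-GFP, induced with 100 nM tebufenozide and co-treated with library compounds in a dose series (1536-well, 1500 cells/well). Cytoprotection read as ATP content by ATPlite luminescence.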
# * hit, by the source's call; u = inconclusive; x = not tested or not shown; ! = repeats disagree; [ ] = remark or other dose. Calls come from the whole dose curve; as a rule, active = well fitted curve in the direction sought with a large enough effect; inconclusive = small, poorly fitted or top-dose-only effect, or another doubt; inactive = no such curve, though single readings can be large; an effect the other way counts as inactive or inconclusive. Potency is the fitted concentration of half-maximal effect.
SMILES,HTT aggregate,ERK EGF inh,HTT ATP protect
Oc1cc[c]([Hg][Cl])cc1,2.5µM*,x,-99%
COC(=O)[C@@H]1[C@@H](C(=O)OC)C2(c3ccccc3-c3ccccc32)N(c2ccc(Cl)cc2)N1C#N,-21%[9.22 µM],-5%,-36%[10 µM]
COc1cc2c(cc1OC)-c1c(OC)c(OC)c(OC)c3ccnc(c13)C2=O,11µM*,u,x
Cc1ccccc1-n1c(/C=C/c2ccccn2)nc2ccccc2c1=O,12%[9.22 µM],-9%[57.5 µM],29%[10 µM]
Cn1cccc1CN1CCN(C(=O)COc2ccccc2)CC1,5%,x,-19%
COc1ccc(OCC(=O)N2CCN(Cc3c[nH]c4ccccc34)CC2)cc1,11µM*,x,-71%[10 µM]
COc1cc(CN2CCN(C(=O)COc3ccccc3)CC2)cc(OC)c1OC,-8%,x,-33%
NC(=NCCC[C@@H](N)C(=O)O)N[N+](=O)[O-],x,x,15%[1.9 µM]
CCCCCn1c(=O)c(C(=O)NCc2ccncc2)c(O)c2ccccc21,22µM*,x,3%[10 µM]
COC1=C[C@H]2[C@@H]3Cc4ccc(OC)c(O)c4[C@@]2(CCN3C)CC1=O,x,x,15%
CNc1ccc2oc(C[C@@H]3O[C@@]4(CC[C@H]3C)O[C@@H]([C@@H](C)C(=O)c3ccc[nH]3)[C@@H](C)C[C@H]4C)nc2c1C(=O)O,x,x,-65%[1.9 µM]
C[N+]1(C)CCc2cc3c(cc2[C@@H]1[C@@H]1OC(=O)c2c1ccc1c2OCO1)OCO3,x,x,6%[1.9 µM]
CCOC(=O)c1c(-n2c(C)cc(C=C3C(=O)NC(=O)NC3=O)c2C)sc2c1CCCC2,u,x,-39%
CC[C@@]12CCCN3CC[C@@]4(c5ccc(OC)c(O)c5N(C(C)=O)[C@H]4CC1)[C@H]32,x,x,29%
CCCCn1c(O)c(C=NC2CC3CCC2(C)C3(C)C)c(=O)[nH]c1=O (stereo unspecified),13µM*,x,5%[10 µM]
Cc1ccsc1C(=O)C1CCCN(Cc2cnc(N(C)C)s2)C1 (stereo unspecified),10%[9.22 µM],-2%,7%[10 µM]
COc1c2c(c(CC=C(C)C)c3oc(=O)c(-c4ccc(O)cc4)c(O)c13)OC(C)(C)C=C2,x,13%,x
O=C(Nc1ccc(Br)cc1)c1cc(Br)cc(Br)c1O,u,x,-83%
NC(N)=Nc1ccc2[nH]c3c(c2c1)C[C@]1(O)[C@@H]2Cc4ccc(O)c5c4[C@]1(CCN2CC1CC1)[C@H]3O5,x,x,7%[1.9 µM]
CCC(C)C(=O)OC1C(O)C2C(CN3CC(C)CCC3[C@]2(C)O)C2C[C@]34O[C@@]5(O)C(OC(=O)C(C)(O)CC)CCC3(C)C5C(OC(C)=O)C(OC(C)=O)C4[C@@]21O (stereo partly specified),x,-3%,1.4µM*
O=C(O)[C@H]1[C@H](C(=O)O)[C@H]2CC[C@@H]1O2,x,x,4%[1.9 µM]
O=C1C2CC=CCC2C(=O)N1SC(Cl)(Cl)Cl (stereo unspecified),14µM*,x,-99%
CN1CCN(c2ccc([N+](=O)[O-])c3[nH]o[n+](=O)c23)CC1,x,x,-93%[10 µM]
C=CCCN1C[C@@H]2C[C@H](C1)c1cccc(=O)n1C2,x,x,7%
N[C@@H]1CCc2cc(O)c(O)cc2C1,x,x,9%[1.9 µM]
SMILES,HTT aggregate,ERK EGF inh,HTT ATP protect
O=C(COc1ccccc1)N1CCN(Cc2c[nH]c3ccccc23)CC1,16µM*,x,-19%
Cc1cccc(N2C(=O)NC(=O)/C(=C\c3cc(C)n(-c4sc5c(c4C#N)CCCC5)c3C)C2=O)c1C,5µM*,-6%,2%[10 µM]
Cn1c(O)c(C=NC2CC3CCC2(C)C3(C)C)c(=O)[nH]c1=O (stereo unspecified),-17%,x,-27%
CCN(CC)C1=NC(=[N+](CC)CC)c2ccccc21,2.8µM*,x,-50%
COC(=O)[C@@H]1C[C@@H]1[C@@H](NP(=O)(c1ccccc1)c1ccccc1)c1ccccc1,x,x,-40%
Ic1ccccc1CN[C@@H]1C2CCN(CC2)[C@H]1C(c1ccccc1)c1ccccc1,x,x,-23%[1.9 µM]
C=C(C)CN1CC[C@@]23c4c5ccc(O)c4O[C@H]2c2[nH]c4ccccc4c2C[C@]3(O)[C@@H]1C5,x,-12%,23%
CN1C(=O)C(=Cc2ccccc2Oc2ccc(Cl)c(F)c2)C(=O)N(C)C1=O,-8%,x,-15%
CN[C@H]1[C@H]2[C@H]3CCN2C[C@@H]1O3,x,x,4%
CN(C)C(=S)SSC(=S)N(C)C,1µM*!,-2%,-309%
Cc1ccccc1C(O)(Cc1ccccc1)C1CN2CCC1CC2 (stereo unspecified),-2%[9.22 µM],x,3.2µM*
CSC([N-]/N=C/c1cccc(C)n1)=[S]=[Cu].CS[C@H]([S-])[N-]/N=C/c1cccc(C)n1,x,x,-100%[10 µM]
Cc1ccc(O)cc1 (tested in a mixture with another compound),x,x,9%[10 µM]
O=C1NC(=S)NC(=O)C1=Cc1cccc2cc3ccccc3cc12,-4%[9.22 µM],28µM*,-2%[10 µM]
OC[C@H]1CCCN2CCCC[C@@H]12,x,x,8%
N[C@H](CCl)C(=O)O,x,x,-2%[1.9 µM]
c1ccc2c(CN3CCCCCC3)c[nH]c2c1,17%[9.22 µM],-4%,9%[10 µM]
CCC(C)C(=O)OC1C(O)C2C(CN3CC(C)CCC3[C@]2(C)O)C2C[C@]34O[C@@]5(O)C(OC(=O)C(C)(O)C(C)O)CCC3(C)C5C(OC(C)=O)C(OC(C)=O)C4[C@@]21O (stereo partly specified),x,-1%,6%
Cc1ccccc1O,x,x,3%
NC[C@H](O)c1cc(O)c(O)cc1F,x,x,12%[1.9 µM]
CN1C2CCC1/C(=C/c1ccccn1)C(=O)/C2=C\c1ccccn1,u,14µM*,x
CC1=C2C3OC(=O)[C@H](C)[C@H]3CC[C@@]2(C)C=CC1=O (stereo partly specified),x,0%,-6%[1.9 µM]
Cc1onc(-c2ccccc2Cl)c1C(=O)NCc1ccccn1,0.89µM*,x,3%[0.074 µM]
CC[C@H]1CN2CC[C@@H]1C[C@@H]2[C@H](O)c1ccnc2ccccc12,x,x,-9%
CC(=NCc1ccco1)c1c(O)n(C)c(=O)n(C)c1=O,16µM*,x,-15%[0.074 µM]
SMILES,HTT aggregate,ERK EGF inh,HTT ATP protect
CC(C)C[C@H]1C(=O)N2CCC[C@@H]2[C@]2(O)O[C@](NC(=O)[C@H]3C=C4c5cccc6[nH]cc(c56)C[C@H]4N(C)C3)(C(C)C)C(=O)N12,x,x,0%
COc1cc(CC2(CCc3ccncc3)C(=O)NC(=O)NC2=O)cc(OC)c1OC,7%[9.22 µM],2%,1%[10 µM]
C=C[C@@H]1CN2CC[C@@H]1C[C@H]2[C@H](O)c1ccnc2ccccc12,x,x,-25%
O=C(Cc1ccccc1)N1CCN(Cc2c[nH]c3ccccc23)CC1,13µM*,x,-73%[10 µM]
C[C@@H]1Cc2cc3c(cc2C(c2ccc(N)cc2)=NN1)OCO3,x,x,15%[1.9 µM]
Cc1ccsc1C(=O)C1CCCN(Cc2sc(N(C)C)nc2Cl)C1 (stereo unspecified),34%[9.22 µM],20µM*,23%[10 µM]
CCn1cnc2c(Nc3cccc(Cl)c3)nc(N[C@@H]3CCCC[C@H]3N)nc21,x,x,-59%[1.9 µM]
O=[N+]([O-])c1ccc(O[C@H]2O[C@@H](CO)[C@@H](O)[C@@H](O)[C@@H]2F)c([N+](=O)[O-])c1,x,x,-21%[1.9 µM]
CN1CCc2cc3c(cc2[C@@H]1[C@H]1OC(=O)c2c1ccc1c2OCO1)OCO3,x,x,2%
Cc1cccc(-n2c(O)c(/C=C3/C(c4ccccc4)=Nc4ccccc43)c(=O)[nH]c2=O)c1,-11%[9.22 µM],-17%[57.5 µM],-36%[10 µM]
CC/C(=C\C=C\[C@@H]1C=C[C@@H]2CCC[C@H]2[C@@H]1C(=O)c1ccc[nH]1)[C@@H]1O[C@@H]([C@@H](C)C(=O)O)CC[C@@H]1C,11µM*,x,-35%[10 µM]
CC(C)[C@@]1(NC(=O)[C@@H]2C[C@H]3c4cccc5[nH]cc(c45)C[C@@H]3N(C)C2)O[C@@]2(O)[C@H]3CCCN3C(=O)[C@@H](Cc3ccccc3)N2C1=O,x,x,-33%
Cc1ccc(-n2c(O)c(/C=C3/C(c4ccccc4)=Nc4ccccc43)c(=O)[nH]c2=O)cc1,11µM*,x,-53%[10 µM]
COC(=O)C[C@]1(C(=O)OC)CN(C#N)N(c2ccc(Cl)cc2)C12c1ccccc1-c1ccccc12,5.6µM*,1%,-97%[10 µM]
